Assay results from PubChem BioAssay.
The source made the active and inactive calls. Unless noted, how the calls were made is not given here.

Tests used:
[1] = resazurin metabolic signal in HepG2 cells – cell-based, resazurin fluorescence, 24 h, PK04 Diversity Set, profiling panel (AID 1172); details: HepG2 viability, higher = more signal
[2] = budding yeast growth changes without added modifier – OD600, strain BY4716, 24 h, basal condition, primary screen (AID 1173); details: S. cerevisiae BY4716 growth, OD600, 24 h; higher = more signal, called active from +8 up or from −8 down
[3] = viability profiling in MM1S myeloma cells – cell-based, resazurin fluorescence, basal, 24 h, PK04 Diversity Set, profiling panel (AID 1174); details: higher = more signal, called active from +8 up or from −8 down;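 further: MM1S multiple myeloma cell line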
[4] = biological target: Dihydroorotate dehydrogenase (quinone), mitochondrial (Plasmodium falciparum (isolate 3D7)) (UniProt Q08210); test: inhibition of P. falciparum DHODH – biochemical, C-terminal His tag, absorbance 600 nm, primary screen (AID 1175); details: PfDHODH enzyme, DCIP absorbance 600 nm; higher = more signal, called active from +8 up or from −8 down;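 further: recombinant parasite enzyme with a five histidine tag at its C terminus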
Chain of Dihydroorotate dehydrogenase (quinone), mitochondrial (Plasmodium falciparum (isolate 3D7)) (Q08210 whole entry, looked up): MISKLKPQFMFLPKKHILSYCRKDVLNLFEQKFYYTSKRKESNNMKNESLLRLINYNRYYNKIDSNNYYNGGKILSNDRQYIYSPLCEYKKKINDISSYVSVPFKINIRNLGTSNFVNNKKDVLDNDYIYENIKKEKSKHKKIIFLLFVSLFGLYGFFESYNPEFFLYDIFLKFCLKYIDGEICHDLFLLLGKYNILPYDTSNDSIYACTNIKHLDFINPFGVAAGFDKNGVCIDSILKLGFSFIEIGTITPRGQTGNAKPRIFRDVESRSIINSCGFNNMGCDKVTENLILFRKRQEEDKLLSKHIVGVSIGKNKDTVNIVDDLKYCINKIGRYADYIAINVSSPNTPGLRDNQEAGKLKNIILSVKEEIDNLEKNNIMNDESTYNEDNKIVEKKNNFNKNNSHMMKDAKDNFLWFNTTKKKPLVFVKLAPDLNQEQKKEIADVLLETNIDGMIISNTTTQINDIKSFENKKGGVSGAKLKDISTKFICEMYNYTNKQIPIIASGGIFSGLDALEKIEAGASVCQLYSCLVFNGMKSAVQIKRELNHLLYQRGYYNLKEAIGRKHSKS

[5] = inhibition of PAO1 biofilm formation – strain PAO1, LB-PBS medium, absorbance 600 nm, primary screen (AID 1176); details: P. aeruginosa PAO1 growth/biofilm, A600, 12 h; higher = more signal
[6] = growth modulation of vineyard yeast isolate – strain RM11-1a, OD600, basal, 24 h, primary screen (AID 1177);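 further: cultures grown under basal conditions with no added stressor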; details: S. cerevisiae RM11-1a growth, OD600, 24 h; higher = more signal, called active from +8 up or from −8 down
[7] = growth of efflux-deficient E. coli DRC39 – strain DRC39, OD650, 24 h, E. coli filamentation inducers, primary screen (AID 1178);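 further: growth measured as culture turbidity by optical density at 650 nm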; details: E. coli DRC39 acrAB, higher = more signal, called active from +8 up or from −8 down
[8] = growth of efflux-deficient E. coli DRC39 – strain DRC39, OD650, 48 h, E. coli filamentation inducers, primary screen (AID 1179);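 further: screen aims at cell division blockers that make cells filament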; details: E. coli DRC39 delta-acrAB growth, higher = more signal, called active from +8 up or from −8 down
[9] = viability profiling in RPMI8226 myeloma cells – cell-based, resazurin fluorescence, basal, 24 h, PK04 Diversity Set, profiling panel (AID 1180); details: higher = more signal;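 further: RPMI8826 multiple myeloma cell line at 5000 cells per well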
[10] = biological target: E3 ubiquitin-protein ligase XIAP (Homo sapiens) (UniProt P98170); test: small molecules binding XIAP protein – biophysical, small-molecule microarray, fluorescence 635 nm, primary screen (AID 1181); details: higher = more signal;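 further: score merges 667 nm emission and signal to noise over triplicate slides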
Chain of E3 ubiquitin-protein ligase XIAP (Homo sapiens) (P98170 whole entry, looked up, the tested form may be a part): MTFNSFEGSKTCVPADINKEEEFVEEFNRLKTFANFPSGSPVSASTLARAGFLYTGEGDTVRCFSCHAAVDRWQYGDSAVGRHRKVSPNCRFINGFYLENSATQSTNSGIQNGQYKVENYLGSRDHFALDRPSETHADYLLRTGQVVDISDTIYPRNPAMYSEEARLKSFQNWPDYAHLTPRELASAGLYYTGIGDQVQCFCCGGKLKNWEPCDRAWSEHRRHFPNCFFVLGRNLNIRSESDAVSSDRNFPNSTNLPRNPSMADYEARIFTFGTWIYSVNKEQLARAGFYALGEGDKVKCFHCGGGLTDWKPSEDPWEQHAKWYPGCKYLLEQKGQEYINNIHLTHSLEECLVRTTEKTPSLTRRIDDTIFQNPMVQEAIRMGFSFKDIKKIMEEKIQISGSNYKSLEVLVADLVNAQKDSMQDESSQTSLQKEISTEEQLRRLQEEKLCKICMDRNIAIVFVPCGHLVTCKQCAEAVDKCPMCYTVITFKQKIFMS

[11] = tested on: XIP peptide (Xip251-270) binding; test: XIP fragment 251-270 binding compounds – biochemical, small-molecule microarray, fluorescence 635/667 nm, 0.1 µg/mL protein, primary screen (AID 1182); details: fluorescent protein binding, 635 nm, higher = more signal, called active from +8 up or from −8 down
XIP peptide (Xip251-270) = test: compounds binding XIP fragment 251-270 – biochemical, small-molecule microarray, fluorescence 635/667 nm, 0.5 µg/mL protein, primary screen (AID 1183); details: fluorescence 635 nm, higher = more signal
[12] = blood-stage malaria parasite viability loss – strain 3D7, DAPI fluorescence, 100 nL, primary screen (AID 1184);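 further: parasites grown inside human red blood cells in medium with human serum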; details: P. falciparum 3D7 growth, 3 d, higher = more signal
[13] = biological target: Homeobox protein Hox-A13 (Mus musculus) (UniProt Q62424); test: disruptors of Hoxa13 oligonucleotide interaction – biochemical, fluorescence polarization, labeled oligonucleotide, primary screen (AID 1185); details: Hoxa13:DNA binding, 15 min, higher = more signal, called active from +8 up or from −8 down
Chain of Homeobox protein Hox-A13 (Mus musculus) (Q62424 whole entry, looked up): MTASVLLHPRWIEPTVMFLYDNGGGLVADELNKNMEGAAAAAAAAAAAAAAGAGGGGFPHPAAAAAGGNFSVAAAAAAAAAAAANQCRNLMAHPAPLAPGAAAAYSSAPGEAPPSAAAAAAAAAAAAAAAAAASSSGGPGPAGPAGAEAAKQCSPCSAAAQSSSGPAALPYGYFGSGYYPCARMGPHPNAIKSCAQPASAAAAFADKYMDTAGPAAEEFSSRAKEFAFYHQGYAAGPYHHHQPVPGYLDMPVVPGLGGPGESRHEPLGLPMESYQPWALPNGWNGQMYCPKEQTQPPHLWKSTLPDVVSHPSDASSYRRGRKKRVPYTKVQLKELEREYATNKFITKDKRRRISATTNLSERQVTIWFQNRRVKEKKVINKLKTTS

[14] = blockers of DNA damage checkpoint Chk1 activation – imaging, HeLa, hydroxyurea, phospho-Chk1 antibody, percent positive cells, primary screen (AID 1186); details: hydroxyurea-induced phospho-Chk1 immunofluorescence imaging, higher = more signal
[15] = blockers of DNA damage checkpoint Chk1 activation – imaging, HeLa, hydroxyurea, phospho-Chk1 nuclear intensity, primary screen (AID 1187); details: hydroxyurea-induced phospho-Chk1 immunofluorescence imaging, higher = more signal

Row | Compound | z-score [1] | z-score [2] | z-score [3] | composite z-score [4] | z-score [5] | z-score [6] | z-score [7] | z-score [8] | z-score [9] | composite z-score [10] | composite z-score [11] | composite z-score (XIP peptide (Xip251-270)) | z-score [12] | z-score [13] | z-score [14] | z-score [15]
1 | CCCCC(=C=CC[C@H](O)c1cccc(OCCO)c1)C[C@H](O)c1ccccn1 | 1.7 | -1.1 (inactive) | 1.03 (inactive) | -2.69 (inactive) | -0.235 (inactive) | -1.49 (inactive) | 1.58 (inactive) | 1.58 (inactive) | 1.83 | -0.188 | 0.0547 (inactive) | 0.661 | -1.78 | -4.75 (inactive) | -0.949 (inactive) | -0.278 (inactive)
2 | O=C1C2C=CC(C(O)c3ccc(-c4ccccc4)s3)N(Nc3ccccc3)C2C(=O)N1c1ccccc1 (stereo not given) | 0.809 | -2.18 (inactive) | -0.171 (inactive) | 0.569 (inactive) | 0.282 (inactive) | 0.119 (inactive) | -0.172 (inactive) | 0.7 (inactive) | 0.428 | 0.59 | 0.57 (inactive) | 0.769 | -0.657 | -1.07 (inactive) | 0.484 (inactive) | 0.251 (inactive)
3 | O=C(CS)NCCCCCNC(=O)[C@H]1C[C@H]2C(=O)NCC(=O)N2[C@H]1c1cccc(OCCO)c1 | 0.942 | -0.191 (inactive) | 1.49 (inactive) | 0.258 (inactive) | -0.764 (inactive) | -0.39 (inactive) | 0.325 (inactive) | 0.261 (inactive) | 1.28 | 0.0174 | -0.109 (inactive) | 0.388 | 1.01 | -1.67 (inactive) | -0.56 (inactive) | -0.321 (inactive)
4 | CN(C)CCCC[C@@H]1NC(=O)[C@H]2C[C@@H](C(=O)NCCCCCN)[C@@H](c3cccc(OCCO)c3)N2C1=O | 0.306 | -0.7 (inactive) | 0.606 (inactive) | -0.997 (inactive) | 0.118 (inactive) | -0.629 (inactive) | 0.139 (inactive) | -0.386 (inactive) | 0.932 | 0.0101 | 2.88 (inactive) | 0.84 | -0.419 | -2.91 (inactive) | 0.658 (inactive) | 0.729 (inactive)
5 | CCOC(=O)C1=CCC(c2ccc(F)cc2)N(S(=O)(=O)c2ccc(C)cc2)C1 (stereo not given) | -0.175 | 1.47 (inactive) | -0.866 (inactive) | -0.217 (inactive) | 0.766 (inactive) | 0.241 (inactive) | -0.614 (inactive) | -0.124 (inactive) | -1.76 | 0.206 | 0.428 (inactive) | 0.298 | 0.217 | -2.03 (inactive) | 0.447 (inactive) | -0.996 (inactive)
6 | O=C1C2C=CC(C(O)c3ccc4c(c3)OCO4)N(Nc3ccc([N+](=O)[O-])cc3)C2C(=O)N1c1ccccc1 (stereo not given) | -0.415 | -0.13 (inactive) | -0.104 (inactive) | -1.46 (inactive) | 0.0641 (inactive) | -0.729 (inactive) | -1.15 (inactive) | -0.411 (inactive) | -0.56 | 0.191 | -0.164 (inactive) | 0.473 | -0.54 | -4.87 (inactive) | 0.0611 (inactive) | -0.825 (inactive)
7 | COc1ccc([Si](C)(C)[C@@H]2[C@@H](CCO)O[C@]3(C(=O)N(Cc4cccc(N5CCOC5=O)c4)c4ccccc43)[C@H]2C)cc1 | -1.09 | 2.41 (inactive) | -3.35 (inactive) | -0.346 (inactive) | 2.95 (inactive) | 6.05 (inactive) | 1.4 (inactive) | 0.44 (inactive) | -2.78 | -0.0599 | 0.473 (inactive) | 0.332 | -2.54 | -4.2 (inactive) | -0.609 (inactive) | -0.553 (inactive)
8 | CC[C@@H]1C=C(C(=O)O)[C@H](c2cccc3ccccc23)N1S(=O)(=O)c1ccc(C)cc1 | -0.359 | 0.518 (inactive) | -0.653 (inactive) | 0.859 (inactive) | 0.546 (inactive) | -0.43 (inactive) | -0.624 (inactive) | 0.225 (inactive) | -1 | -0.359 | 0.406 (inactive) | 0.437 | -0.509 | -1.85 (inactive) | -1.25 (inactive) | -1.44 (inactive)
9 | COC(=O)C(CC#Cc1ccc2c(c1)[C@]1(C(=O)N2)[C@H](c2ccccc2OCCO)N2[C@H](c3ccccc3)[C@H](c3ccccc3)OC(=O)[C@H]2[C@@H]1C(N)=O)C(=O)OC | -1.55 | 0.858 (inactive) | -9.28 (active) | -2.77 (inactive) | 1.18 (inactive) | 1.77 (inactive) | -0.0371 (inactive) | -0.156 (inactive) | -7.42 | 0.0223 | 0.945 (inactive) | 0.787 | -2.24 | -2.21 (inactive) | 0.202 (inactive) | 0.555 (inactive)
10 | COc1ccc(C#Cc2ccc3c(c2)[C@]2(C(=O)N3)[C@H](c3ccc(O)cc3)N3[C@H](c4ccccc4)[C@H](c4ccccc4)OC(=O)[C@H]3[C@@H]2C(=O)N2CCc3cc(OC)c(OC)cc3C2)cc1 | 0.449 | 1.14 (inactive) | -0.309 (inactive) | -0.103 (inactive) | 1.37 (inactive) | 0.816 (inactive) | -0.101 (inactive) | 0.304 (inactive) | -0.333 | -0.0582 | 0.409 (inactive) | 0.465 | -2 | -1.17 (inactive) | -0.0377 (inactive) | -0.187 (inactive)
